Screening data as filed in PubChem BioAssay.
Rows were chosen to be rich in hits. Some 0.41% of all compounds tested hit in one or more screens of this group.
TRPV1 agonist: agonists of human vanilloid receptor 1 (TRPV1); AID 540275; activation, % at 8.33 µM; Q8NER1; TRPV1-expressing cells, Fluo-8 calcium influx, agonist mode; 0.19% of 320,000 active; in the data active = activation above about 80%; inconclusive = between about 30% and that limit; also: 0% is about no effect
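Cells expressing TRPV1 were dye-loaded with Fluo-8 and read kinetically: 10 s baseline, 3 min after compound (agonist portion), then 2 min after EC20 capsaicin (allosteric enhancer portion). Calcium-bound dye fluorescence at 480/520 nm.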
TRPML1 inh: inhibitors of human TRPML1 channel. TRPML1-inducible cells, Ca2+ dye fluorescence, FDSS; stronger effect = lower value; inhibition of EC80 agonist-evoked calcium signal. 0.02% of 390,000 active. activity change, negative = inhibition, % (test concentration not listed); in the data active = activity change below about -50%; inconclusive = between about -30% and that limit;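 also: stimulus is agonist 54-4 at its EC80 concentration; % is scaled to controls: 0 for no effect and ±100 for the full control effect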
Target sequence (Q9GZU1 whole entry, looked up): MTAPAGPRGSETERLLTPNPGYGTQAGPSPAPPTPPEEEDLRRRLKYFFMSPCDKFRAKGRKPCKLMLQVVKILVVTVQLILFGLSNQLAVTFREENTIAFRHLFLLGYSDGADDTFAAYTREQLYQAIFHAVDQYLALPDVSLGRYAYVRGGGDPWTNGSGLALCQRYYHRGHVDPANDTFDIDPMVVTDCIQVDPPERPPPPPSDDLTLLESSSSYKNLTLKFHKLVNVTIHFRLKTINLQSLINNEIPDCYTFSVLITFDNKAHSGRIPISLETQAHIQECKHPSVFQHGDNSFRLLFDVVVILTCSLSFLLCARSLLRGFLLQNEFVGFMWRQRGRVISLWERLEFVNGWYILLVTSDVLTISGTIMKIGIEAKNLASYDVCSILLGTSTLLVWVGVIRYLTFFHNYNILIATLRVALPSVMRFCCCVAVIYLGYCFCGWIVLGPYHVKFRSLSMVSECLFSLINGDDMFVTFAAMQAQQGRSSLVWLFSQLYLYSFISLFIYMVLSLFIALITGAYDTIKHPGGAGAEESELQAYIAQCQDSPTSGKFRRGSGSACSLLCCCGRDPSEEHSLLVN
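Tet-induced TRPML1-DL cells loaded with Ca8 no-wash calcium dye were read kinetically on FDSS. Compound addition was followed by EC80 agonist 54-4 (4 uM final); inhibition was read over 110 s.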
TRPV1 PAM: human TRPV1 potentiation; Q8NER1; TRPV1-expressing cells, Fluo-8 calcium influx, capsaicin EC20 potentiation; potentiation, % at 8.33 µM; 0.02% of 320,000 active; AID 540277; in the data active = potentiation above about 80%; inconclusive = between about 30% and that limit; also: 0% is about no effect
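Fluo-8 calcium influx in TRPV1-expressing cells, kinetic read (ex 480/em 520 nm). Compound added and read 3 min for agonist activity, followed by capsaicin at EC20 final and 2 min further read for enhancement.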
A-T KAP1 phos: candidate therapy for ataxia-telangiectasia | F2112 A-T fibroblasts, KAP-1 phosphorylation AlphaLISA; neocarzinostatin DNA damage 30 min before lysis | Potency, µM (titrated, usually from 57.5 µM), for inactives: top-dose activation, actives largely listed as activators | 0.19% of 320,000 active; active = well fitted activation curve with a large enough effect; inconclusive = small, poorly fitted or top-dose-only effect; inactive = no such curve, though single readings can be large or run the other way; also: potency is read from the fitted curve at half-maximal effect; % of control where 0% means no effect; nearly all actives have a fitted effect of over 45% in size
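hTERT-immortalized A-T patient fibroblasts (F2112), 500 cells/well in OPTI-MEM, 1% FBS, got compounds for 60 min, then NCS for 30 min at 37C. Lysates were then assayed for phospho-KAP-1 by AlphaLISA (anti-pKAP1 donor, anti-KAP1 acceptor beads), 6 hr at 25C.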
TRPML1 ag: human mucolipin-1 channel agonism; Q9GZU1; TRPML1-expressing cells, Ca2+ dye fluorescence, FDSS; activation, % (test concentration not listed); 0.12% of 410,000 active; in the data active = activation above about 50%; inconclusive = mostly about 30% to 49%; also: 0% is about no effect
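Cells: TRPML1-DL, 1X Tet inducer, ~16 h at 37 degrees C/5% CO2. Dye: ABD Ca8 no-wash + quencher, 45-90 min RT. Read: 10 s baseline, compound add, 110 s agonist phase; 54-4 EC80 (4uM final), 110 s antagonist phase.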
* hit, by the source's call; u = inconclusive; x = not tested or not shown.

SMILES	TRPV1 agonist	TRPML1 inh	TRPV1 PAM	A-T KAP1 phos	TRPML1 ag
CCN(CC)c1ccc(/C=C2\C=Cc3ccccc32)cc1	x	x	x	x	0
CCNC(=S)N1CCN(c2nc(CC)nc3sc4c(c23)CCCC4)CC1	83*	23	5	-1%	1
COCCNC(=O)c1c(N)n(-c2ccccc2)c2nc3ccccc3nc12	16	2	-12	2%	0
CN(C)c1ccc2nc3ccc(=[N+](C)C)cc-3sc2c1	-3	17	7	11µM*	0
O=C(/C=C/c1cccc(O)c1)c1cccnc1	-2	17	3	-2%	1
Cc1ccc(S(=O)(=O)N2CCN(c3nc(-n4cccn4)nc4ccccc34)CC2)cc1	x	x	x	x	-1
O=C(CN1C(=O)c2cccc([N+](=O)[O-])c2C1=O)NCc1ccccc1	-6	-7	4	3.2µM*	0
Cn1c2ccccc2c2ncn(Cc3ccco3)c(=O)c21	-3	-8	1	3%	0
CCNc1ccc(/C=C2\C=Cc3ccccc32)cc1	x	x	x	x	0
Cc1cnc2c3c(cc(Cl)c2c1)-c1ccccc1S(=O)(=O)N3	22	-27	-6	x	1
CS(=O)(=O)N1CCN(/[N+]([O-])=N/Oc2ccc([N+](=O)[O-])cc2[N+](=O)[O-])CC1	x	45	x	x	2
CCN(CC)c1nc(NC2CCN(C)CC2)c2cc(OC)c(OC)cc2n1	x	x	x	x	0
c1ccc2c(c1)oc1c(Nc3ccc(CN4CCOCC4)cc3)ncnc12	84*	4	-8	-13%	0
Cc1c(Cl)cccc1NC(=O)Nc1nnc(N(C)Cc2ccccc2)s1	x	-15	x	x	58*
O=C(c1cc2ccccc2[nH]1)c1cc2cc(O)ccc2[nH]1	x	x	x	x	-1
O=C(Nc1cccc(/C=C/c2nc3ccccc3c(=O)[nH]2)c1)c1ccccc1Cl	-1	2	14	-5%	2
CC(C)(C)c1ccc(Cn2cnc3c(cnn3C(C)(C)C)c2=O)cc1	x	0	x	x	0
CC(C)(C)c1ccc(C(=O)NCCC(=O)N2CCCC2)cc1	7	13	-8	-3%	2
CC[C@@H]1[C@H]2CCCC(=O)N3CC[C@@H](C[C@@H]1OC(=O)Nc1ccc4c(c1)OCO4)[C@@H]23	x	x	x	x	0
O=C(Nc1ccc(Br)cn1)c1ccc(Br)s1	u	26	11	6%	2
O=C(CCCOc1ccc(Cl)cc1Cl)Nc1ccccn1	-2	23	11	2%	4
CCN1/C(=C/C=C/C=C/c2sc3ccccc3[n+]2CC)Sc2ccccc21	-4	x	29	32µM*	-1
C=CCNC(=O)C1=NN(c2c(F)c(F)cc(F)c2F)C(=O)CC1	-6	0	u	7.1µM*	0
C=C[C@@H]1c2cc(C)ccc2N(S(=O)(=O)c2ccc(C)cc2)[C@H](c2ccccc2)C1(C#N)C#N	-2	u	3	29%	21
C(=N\Nc1ccccn1)/c1c[nH]c2ccccc12	0	-14	13	5µM*	0
SMILES	TRPV1 agonist	TRPML1 inh	TRPV1 PAM	A-T KAP1 phos	TRPML1 ag
CC1=NN(c2ccccc2)C(c2ccco2)C1 (centres undefined)	x	-12	x	x	1
COc1ccc(CN2CC[C@H]3C=CC[C@@H](C(=O)Nc4nccs4)[C@H]3C2=O)cc1OC	x	x	x	x	-1
Fc1ccc(C(c2ccc(F)cc2)N2CCN(C/C=C/c3ccccc3)CC2)cc1	2	0	-5	40µM*	18
O=C(COc1ccccc1C(=O)Nc1ccccc1)Nc1ccc(-c2ccccc2)cc1	x	x	x	x	0
CSc1nc2ccccc2nc1N(C)S(=O)(=O)c1ccc(C)cc1	-3	-5	11	1.1µM*	1
c1ccc2cnccc2c1	x	x	x	x	-1
Cc1ccc(-c2csc(N3C(=N)SCC3=O)n2)cc1	9	16	-6	22µM*	-1
CC(C)(C)n1ncc2c(=O)n(Cc3ccc(Cl)cc3C(F)(F)F)cnc21	x	-2	x	x	1
O=C1C([N+](=O)[O-])=C(O)c2cccc3cccc1c23	2	x	28	28µM*	x
O=C(N/N=C/c1ccccc1)c1n[nH]c2c1CCCC2	83*	21	-19	3%	0
Cc1cc(/C=C/c2c(C)cnc3ccccc23)ccc1N(C)C	x	x	x	x	0
COC(=O)c1cnn(-c2ccc(C(=O)Nc3cccc(C(C)=O)c3)cc2)c1N	26	5	-28	28µM*	1
N#CC1=C(N)Oc2cc(N)ccc2C1c1cccnc1 (centres undefined)	-3	26	-9	-5%	1
N#C/C(=C\c1ccc(-c2ccc([N+](=O)[O-])cc2)o1)C(=O)Nc1nc(-c2cccs2)cs1	-2	-101*	-15	1%	0
COc1cc(/C=C2\SC(=Nc3ccc(Cl)c(C(=O)O)c3)NC2=O)c(Br)c(Br)c1O	u	-4	-5	-15%	67*
Cc1ccc2c(c1)Sc1ccccc1CC2=O	1	6	-5	40µM*	0
O=C(NC1CC1)C1=NOC(CNc2ncc(C(F)(F)F)cc2Cl)C1 (centres undefined)	80*	5	-5	x	-1
O=c1[nH]c2c(-c3nc(-c4ccc(Cl)cc4)cs3)c(O)cn2c2ccccc12	x	x	x	x	0
Cc1ccccc1CN1[C@H](C)[C@H](c2ccccc2)OCCS1(=O)=O	x	x	x	x	-1
CCCC(O)(c1ccccc1)C(CN1CCOCC1)c1ccccc1 (centres undefined)	0	-1	-9	12%	0
Oc1c(C(Nc2cccnc2)c2ccccc2F)ccc2cccnc12 (centres undefined)	x	x	x	x	-1
Oc1cccc2c(CC(O)c3c[nH]c4ccccc34)ccnc12 (centres undefined)	x	x	x	x	0
CCOC(=O)/C(=C/C=C1\Sc2ccccc2N1CC)C(C)=O	u	4	-1	-12%	80*
C[N+]1(CC(=O)c2ccc(F)cc2)CCc2ccccc2C1 (centres undefined)	x	x	x	x	-1
CC(C)(C)c1ccc(C(=O)N/N=C/c2ccccn2)cc1	83*	-10	-2	7%	1
COC(=O)c1c(NC(=O)c2nc3nc(C)cc(C(F)F)n3n2)sc2c1CCC2	-2	20	91*	-6%	1
COc1ccc(/C=C2\C=Cc3ccccc32)cc1	x	x	x	x	0
